Test results published in PubChem BioAssay (NCI).
Compounds without any hit were thinned out: in the full panel of roughly 83,000, 20% have a hit.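 Single-concentration screen, 48 h exposure, 96-well plates. Endpoint: percent growth. Below 10 = active.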 Values without a mark were called inactive.

System: MDA-MB-468 breast
Assay: NCI-60 one-dose screen, 48 h (100 = growth as untreated, 0 = no growth, -100 = all killed)
Conditions: 10 µM unless noted

Structure (SMILES)	growth
Cc1ccc(N(CC(=O)Nc2ccc(S(=O)(=O)NC3CCN(C)CC3)cc2)S(=O)(=O)c2ccc(Cl)cc2)cc1	50.3%
O=C(O)/C=C/C(=O)Nc1cccc(Cn2nnc3cc(Cl)c(Cl)cc32)c1	94.2%
O=[N+]([O-])c1ccc(N/N=C/C2CCCCCC2)c([N+](=O)[O-])c1	86.4%
CN1CCCNc2c(c(=O)c2=O)NCCCN(C)CCCNc2c(c(=O)c2=O)NCCCN(C)CCCNc2c(c(=O)c2=O)NCCCN(C)CCCNc2c(c(=O)c2=O)NCCCN(C)CCCNc2c(c(=O)c2=O)NCCCN(C)CCCNc2c(c(=O)c2=O)NCCCN(C)CCCNc2c(c(=O)c2=O)NCCC1	32.9%
